Screens as filed in PubChem BioAssay.
MITF TRPM1 HTS: MITF TRPM1 promoter activation in melanoma cells; hit rate 0.75% among 300,000; activation, % at 12.5 µM; SK-MEL-5 TRPM1-promoter luciferase, 24 h; % of positive control, neutral wells = 0;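 active means mean activation of at least 80% with every replicate also reaching 80%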;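 further: 0% = neutral control wells and 100% = parthenolide positive control wells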
esBAF inh: blocks esBAF chromatin remodeling in mouse ES cells; reporter increase, % at 12.5 µM; Bmi1-luciferase knock-in reporter, 24 h; 100% = twice the neutral-well signal; hit rate 2% among 350,000; in the data active means activation above about 40%;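 further: 0% = median of the plate's neutral control wells and 100% = double that signal; a rise in the Bmi1 reporter signal indicates esBAF inhibition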
Wnt act: Wnt/beta-catenin pathway activation | Wnt/beta-catenin reporter cell assay, activator, plate reader | activation, % at 9.35 µM | hit rate 1.2% among 300,000; in the data active means activation above about 30%, passing the limit was not always enough;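 further: 0% = neutral control wells and 100% = positive control wells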
HSF1 inhib: HSF1 inhibition. NIH3T3-HGL HSE-luciferase, MG132-induced, luminescence 8 h; active compounds read low. hit rate 0.77% among 300,000. AID 2098. activity change, negative = inhibition, % at 7.5 µM (by protocol);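 active means more than half of replicate wells show activity change below -50%, luminescence cut by over half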;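 further: luciferase reports HSF-1 transcriptional activity via heat shock element; 0% = median of DMSO wells and -100% = zero luminescence signal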
HSF1 activator: increases HSF-1 driven luciferase reporter signal. NIH3T3-HGL HSF-1 luciferase reporter, MG132, 8 h; 100% = twice DMSO control signal. activation, % at 9 µM. hit rate 1.7% among 300,000;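 active means mean replicate activation of at least 50% with a set share of replicates each reaching 50%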;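 further: 0% = median of the neutral control wells and 100% = twice that signal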
An asterisk follows results filed as active. Shown are actives, neighbours in structure and some others; about 3.9% of the full set was active somewhere.

COc1ccc(CNc2nc3ccccc3n2C)c(OC)c1 was read as MITF TRPM1 HTS 40, Wnt act 10, HSF1 inhib 24 and HSF1 activator 32.
Screening Cc1ccc(C(=O)NCCn2cc(SCC(=O)Nc3cc(C)on3)c3ccccc32)cc1 returned esBAF inh 58*, Wnt act -11, HSF1 inhib -39 and HSF1 activator -44.
Cc1ccc(C(=O)Nc2ccc3cn[nH]c3c2)cc1S(=O)(=O)N1CCCCC1 was read as MITF TRPM1 HTS 12, esBAF inh 75*, Wnt act 18, HSF1 inhib 12 and HSF1 activator 16.
Screening O=C(CCCc1c[nH]c2ccccc12)N1CCCCCC1 returned MITF TRPM1 HTS 29, esBAF inh 60*, Wnt act -1, HSF1 inhib 19 and HSF1 activator 8.
C[C@@H]1CN([C@@H](C)CO)C(=O)c2cc(NC(=O)CCC(F)(F)F)ccc2O[C@@H](C)CCCCO[C@@H]1CN(C)Cc1ccc(C(F)(F)F)cc1 was read as esBAF inh 0.
For CC(NC(=O)c1ccc(F)cc1)C(c1cccs1)N1CCN(C)CC1 (centres undefined) the results were MITF TRPM1 HTS -5, Wnt act -2, HSF1 inhib 4 and HSF1 activator -7.
`Cc1ccccc1S(=O)(=O)N1CC[C@@H]2[C@H]1c1cc(-c3ccc(C#N)cc3)ccc1N[C@@H]2CO` gave esBAF inh -3.
C[C@@H]1CN([C@H](C)CO)C(=O)c2cc(NC(=O)Cc3ccccc3)ccc2O[C@@H](C)CCCCO[C@@H]1CN(C)C(=O)CCC(F)(F)F was read as esBAF inh 5.
CN1CCN(S(=O)(=O)c2cccc(C(=O)NCCC3=CCCCC3)c2)CC1 was read as MITF TRPM1 HTS -9, esBAF inh 4, Wnt act 1, HSF1 inhib -76* and HSF1 activator -82.
Screening O=C(COC(=O)c1ccc2ncsc2c1)Nc1cc(Cl)ccc1F returned MITF TRPM1 HTS 5, esBAF inh 28 and Wnt act 3.
`CC(C)(C)n1ncc2c(=O)n(CC(=O)OCc3ccccc3)cnc21` gave MITF TRPM1 HTS -11, esBAF inh 9, HSF1 inhib -73* and HSF1 activator -74.
`O=C(c1cc([N+](=O)[O-])ccc1Cl)N1CCc2ccccc21` gave esBAF inh -7, Wnt act 0, HSF1 inhib 1 and HSF1 activator 20.
`C[C@@H]1CCCCO[C@@H](CN(C)C(=O)NC2CCCCC2)[C@@H](C)CN([C@@H](C)CO)C(=O)c2cc(NC(=O)Nc3ccc(C(F)(F)F)cc3)ccc2O1` gave esBAF inh -9.
Screening CC(C)(CO)NC(=O)c1ccc2nc(Cc3cccc(Cl)c3)oc2c1 returned esBAF inh 43*, Wnt act 1, HSF1 inhib 2 and HSF1 activator 18.
`Cc1cccc(-c2ncc(S(=O)(=O)C(C)(C)C)c(N)n2)c1` gave MITF TRPM1 HTS 94*, esBAF inh 68*, Wnt act 35*, HSF1 inhib 24 and HSF1 activator 45.
Cc1ccc(/C=C/C(=O)Nc2ccccc2C(N)=O)cc1 was read as MITF TRPM1 HTS 27, HSF1 inhib 18 and HSF1 activator 59*.
`C/C(=N\N=c1/sc2ccccc2n1C)c1ccc(N2CCOCC2)cc1` gave MITF TRPM1 HTS -10, esBAF inh 4, HSF1 inhib 25 and HSF1 activator 66*.
`Cc1nccn1C(c1ccccc1)c1ccccc1` gave MITF TRPM1 HTS -4, esBAF inh -6, Wnt act 35*, HSF1 inhib -7 and HSF1 activator -1.
Screening S=C(N/N=C/c1ccco1)NC1CC2CCC1C2 (centres undefined) returned MITF TRPM1 HTS 32, esBAF inh 40, Wnt act 11, HSF1 inhib 30 and HSF1 activator 58*.
`Cc1cccc(NC(=O)CC(C)S(=O)(=O)c2ccc3c(c2)NC(=O)CO3)c1C` (centres undefined) gave MITF TRPM1 HTS 6, esBAF inh -3, Wnt act 3, HSF1 inhib 56 and HSF1 activator 105*.
For C/C(=N\OC(=O)c1ccc(F)cc1)c1sc(-c2ccc(Cl)cc2)nc1C the results were MITF TRPM1 HTS 72, esBAF inh inconclusive, Wnt act 51*, HSF1 inhib 24 and HSF1 activator 42.
For COc1cccc(-n2nnc3c(=O)n(Cc4ccccc4Cl)cnc32)c1 the results were MITF TRPM1 HTS 10, Wnt act 0, HSF1 inhib -58* and HSF1 activator -62.
Screening Cc1ccc(S(=O)(=O)Nc2ccc3c(c2)CC(=O)N([C@@H](C)CO)C[C@H](C)[C@@H](CN(C)Cc2ccccc2)O3)cc1 returned esBAF inh 3.
Screening COC(=O)c1sc(-c2ccc(C(C)(C)C)cc2)cc1NC(=O)c1ccccc1C(=O)O returned Wnt act 46*, HSF1 inhib -34 and HSF1 activator -39.
Screening O=C(Nc1cccc(F)c1)c1ccc2ncsc2c1 returned MITF TRPM1 HTS -4, esBAF inh 16, HSF1 inhib 6 and HSF1 activator -2.
`O=C(O)c1cc(N/N=C/c2ccc(N3CCOCC3)cc2)ccc1Cl` gave MITF TRPM1 HTS -47, esBAF inh 13, Wnt act 37*, HSF1 inhib 2 and HSF1 activator -2.
For Cc1noc(C)c1S(=O)(=O)N(C)C[C@@H]1OCCCC[C@H](C)Oc2ccc(NC(=O)Cc3ccccc3)cc2C(=O)N([C@H](C)CO)C[C@@H]1C the results were esBAF inh -1.
For CCCC(=O)Nc1nc(-c2ccc(OC)cc2)cs1 the results were MITF TRPM1 HTS 48, esBAF inh 68*, HSF1 inhib 22 and HSF1 activator 19.
Screening N#C[C@H]1[C@H](c2ccc(-c3ccccc3F)cc2)[C@H](CO)N1C(=O)Cc1ccccc1 returned esBAF inh -2.
Screening Cc1cccc(S(=O)(=O)N2C[C@H](O)COC[C@H]3O[C@@H](CC(=O)N4CCN(C)CC4)CC[C@@H]32)c1 returned esBAF inh -3.
COc1cc(NC2c3ccccc3C(=O)N2Cc2ccccc2)cc(OC)c1OC (centres undefined) was read as MITF TRPM1 HTS 3, Wnt act 4, HSF1 inhib 5 and HSF1 activator 4.
Screening O=C(CSc1ncc(-c2ccccc2)[nH]1)Nc1ccccc1 returned MITF TRPM1 HTS -7, esBAF inh 4, Wnt act 2, HSF1 inhib 1 and HSF1 activator 9.
COc1ccc(C(=O)/C=C/Nc2cccc(C)n2)cc1OC was read as MITF TRPM1 HTS 93*, esBAF inh 47*, HSF1 inhib 17 and HSF1 activator 23.
Screening CC(=O)N(C[C@H]1N[C@H](CO)[C@H]1c1ccc(-c2cccnc2)cc1)C1CCCC1 returned esBAF inh -2.
For COc1ccc(C(=O)OCC(=O)Nc2ccc3c(c2)OCCO3)c(OC)c1 the results were MITF TRPM1 HTS 3, esBAF inh -1 and Wnt act -5.
